Test [1] in a line: qHTS assay to identify small molecule antagonists of the estrogen related receptor (ERR) signaling pathway from Tox21 library - cell viability counter screen (AID 1224834). Further: nearly all actives have a fitted effect of over 30% in size. The method in brief:
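ERR reporter cells, 2,000 per well, rested 6 h, then exposed to compound in DMSO for 17.5 hours at 37 C. Viability read as fluorescence after 30 min with CellTiter-Fluor.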

The target of test [2] is Luciferin 4-monooxygenase (Photinus pyralis) (UniProt P08659). Description: qHTS assay to identify small molecule inhibitors of firefly luciferase (AID 1224835). Further: nearly all actives have a fitted effect of over 25% in size. Further: potency means the concentration at half of the fitted maximal effect. An outline of the steps: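 Inhibition of purified Photinus luciferase is measured by luminescence. Substrate levels (D-luciferin, ATP) sit at their KM values. Each compound is tested in a concentration series.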

A short description of test [3]: qHTS assay to identify small molecule agonists of the constitutive androstane receptor (CAR) signaling pathway - cell viability counter screen (AID 1224836). Further: nearly all actives have a fitted effect of over 45% in size. The method in brief:
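Double-stable HepG2 hepatoma cells (hCAR plus CYP2B6-2.2kb) are treated for 23 h at 37 C with test compounds in 15-point concentration series. PK11195 at 0.75 uM final is co-added. Cell viability is quantified by CellTiter-Fluor.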

Test [4] in a line: qHTS assay to identify small molecule antagonists of the constitutive androstane receptor (CAR) signaling pathway - cell viability counter screen (AID 1224837). Further: nearly all actives have a fitted effect of over 45% in size. An outline of the steps: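 HepG2 cells stably carrying hCAR and CYP2B6-2.2kb reporter, stimulated with 50 nM CITCO and compounds at 15 concentrations for 23 h at 37 C. Viability measured by CellTiter-Fluor fluorescence.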

In test [5] the target is Nuclear receptor subfamily 1 group I member 3 (Homo sapiens) (UniProt Q14994). Kind of test: qHTS assay to identify small molecule antagonists of the constitutive androstane receptor (CAR) signaling pathway (AID 1224838). Further: nearly all actives have a fitted effect of over 40% in size. The method in brief: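 HepG2 cells stably carrying hCAR and a CYP2B6-2.2kb luciferase reporter, seeded 4 hrs before compound (15 concentrations). Stimulated with 50 nM CITCO for 24 hr at 37 C. ONE-Glo luminescence read after 30 min at room temperature.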

Test [6] shares this target. Description: qHTS assay to identify small molecule agonists of the constitutive androstane receptor (CAR) signaling pathway (AID 1224839). Further: nearly all actives have a fitted effect of over 15% in size. An outline of the steps:
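Readout: firefly luciferase luminescence via ONE-Glo. System: HepG2 double-stable for hCAR and CYP2B6-2.2kb. Conditions: 15-point compound titration, PK11195 at 0.75 uM final, 24 h incubation.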

The nature of test [7]: qHTS assay to identify small molecule antagonists of the estrogen related receptor signaling pathway with the pleiotropic PPARgamma coactivator (PGC) from Tox21 10K library - cell viability counter screen (AID 1224840; active means well fitted cell-killing curve with a large enough effect in the repeat runs, not every such curve was filed as active; further: nearly all actives have a fitted effect of over 40% in size). The method in brief: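 PGC/ERR cells (2,000/well) plated 6 h, then compound-treated for 17.5 h at 37 C. Viability measured by CellTiter-Fluor fluorescence after 30 min at 37 C, multiplexed with the pathway assay.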

Test [8] addresses Thyrotropin receptor (Homo sapiens) (UniProt P16473). Description: qHTS assay to identify small molecule agonists of the thyroid stimulating hormone receptor (TSHR) signaling pathway (AID 1224843; calls by dose curve; further: nearly all actives have a fitted effect of over 45% in size). The method in brief:
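HEK293 cells stably bearing the thyrotropin receptor were plated at 800 cells/well and challenged with compound (30 min, RT). Accumulated cAMP was quantified via cAMP-d2 competing for cryptate-tagged antibody.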

Test [9] can be described thus: qHTS assay to identify small molecule agonists of the hypoxia (HIF-1) signaling pathway - cell viability counter screen (AID 1224844; calls by dose curve; further: nearly all actives have a fitted effect of over 50% in size; further: potency means the concentration at half of the fitted maximal effect). An outline of the steps:
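HRE-bla ME-180 cells, 2,000/well in 0.5% dialyzed FBS medium, treated 17 h at 37C with compounds. Viability read in the same wells as the bla reporter, by CellTiter-Glo luminescence after 30 min at room temperature.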

Test [10] in a line: qHTS assay to identify small molecule agonists of H2AX (AID 1224845; active means well fitted activation curve with a large enough effect in the signal ratio in the repeat runs, not every such curve was filed as active; the % refers to the signal ratio). An outline of the steps: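 Phospho-H2AX Ser139 measured by HTRF (ex 320 nm; em 665 and 620 nm) after 24 hr antibody incubation. Compounds, 15 concentrations, 0.76% DMSO, were applied to CHO-K1 cells for 3hr at 37C before lysis.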
Test [11] can be described thus: qHTS assay to identify small molecule agonists of the hypoxia (HIF-1) signaling pathway (AID 1224846; active means well fitted activation curve with a large enough effect in the signal ratio in the repeat runs, not every such curve was filed as active; the % refers to the signal ratio). The method in brief: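 HRE-bla ME-180 beta-lactamase reporter cells in medium with 0.5% dialyzed FBS, pre-incubated 5 h then exposed to compounds 17 h at 37C, 5% CO2; reporter induction read with CCF4-AM FRET substrate.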
Test [12] can be described thus: qHTS RealTime-Glo MT Cell Viability Assay in HepG2 cells - 24 hour (AID 1224867). Further: nearly all actives have a fitted effect of over 50% in size. An outline of the steps: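 Compound treatment began 5 h after plating HepG2 cells (600/well) with NanoLuc luciferase and prosubstrate. Plates stayed at 37 C for 40 h; luminescence was captured at six time points, 0 h through 40 h.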
Test [13] in a line: qHTS RealTime-Glo MT Cell Viability Assay in HEK293 cells - 32 hour (AID 1224868). Further: nearly all actives have a fitted effect of over 50% in size. Further: potency means the concentration at half of the fitted maximal effect. On activity change, negative = cytotoxic: top concentration of the series differs between compounds. The method in brief:
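Quantitative high-throughput screen of the Tox21 10K library in HEK293: cells and RealTime-Glo reagents plated together, compound added at 5 h, luminescence monitored through 40 h at 37 C.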

A short description of test [14]: A CellTox Green Cytotoxicity Assay to monitor cytotoxicity in HEK293 cells - 0 hour (AID 1224869). Further: nearly all actives have a fitted effect of over 50% in size. An outline of the steps: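 HEK293 cells, 600/well, were preincubated 5 hours and then exposed to compounds at 37 C for up to 40 hours. A cell-impermeant cyanine dye staining dead-cell DNA was read by fluorescence at 0, 8, 16, 24, 32 and 40 h time points.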
Test [15] can be described thus: qHTS RealTime-Glo MT Cell Viability Assay in HepG2 cells - 40 hour (AID 1224870). Further: nearly all actives have a fitted effect of over 50% in size. The method in brief:
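Real-time viability: cells seeded at 600 per well together with NanoLuc and cell-permeant prosubstrate, compounds added after 5 h incubation. Luminescence tracked at 0, 8, 16, 24, 32 and 40 h of exposure.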

A short description of test [16]: qHTS assay to identify small molecule agonists of H2AX - cell viability counter screen (AID 1224847; calls by dose curve;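 further: wild-type CHO-K1 cells; top concentration of the series differs between compounds; nearly all actives have a fitted effect of over 30% in size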). The method in brief: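 For this counter screen, overnight-attached CHO-K1 cells received test compounds (15 concentrations, 0.76% DMSO final); 3 hr later at 37C, CellTiter-Glo reagent was added and luminescence recorded after 30 min at room temperature.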
The nature of test [17]: qHTS assay to identify small molecule antagonists of the estrogen related receptor signaling pathway with the pleiotropic PPARgamma coactivator (PGC) from Tox21 10K library (AID 1224841; call rule not given here). The method in brief:
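PGC/ERR cell line, 2,000 cells/well, pre-incubated 6 hours at 37 C, then exposed to compounds for 18 hours at 37 C; luciferase read with One-Glo luminescence after 30 min at room temperature.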

The nature of test [18]: qHTS assay to identify small molecule agonists of the estrogen related receptor signaling pathway with the pleiotropic PPARgamma coactivator (PGC) from Tox21 10K library (AID 1224842). Further: nearly all actives have a fitted effect of over 15% in size. The method in brief:
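Luminescence from One-Glo (30 min, room temperature) measured after PGC/ERR cells had 18 h at 37 C with pinned compound (23 nL in DMSO). Cells had been seeded at 2,000 per well and pre-incubated 6 h.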

Test [19] in a line: qHTS assay to identify small molecule antagonists of the estrogen related receptor (ERR) signaling pathway from Tox21 library (AID 1224848). Further: nearly all actives have a fitted effect of over 50% in size. The method in brief:
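Reading was by luminescence 30 min after ONE-Glo addition. Before that, ERR cells at 2,000 per well had rested 6 h at 37 C/5% CO2 and then received pin-tooled compounds in DMSO for 18 h at 37 C.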

A short description of test [20]: qHTS assay to identify small molecule agonists of the estrogen related receptor (ERR) signaling pathway from Tox21 library (AID 1224849; calls by dose curve; further: nearly all actives have a fitted effect of over 15% in size). As to conditions: ERR reporter cell line, ONE-Glo luciferase, 18 h; at 92.4 µM (top of the series) unless noted. The method in brief: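 ERR reporter cells (NTP line) pre-incubated 6 hours at 37 C, then exposed to compounds for 18 hours at 37 C. ONE-Glo luciferase luminescence was read after 30 minutes at room temperature.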

Unmarked numbers belong to inactive results. Inconclusive results are not listed. Active and inactive are the calls of the source. Unless noted, the call rests on the fitted dose curve; in most records, active means well fitted curve in the direction sought with a large enough effect in the repeat runs; inconclusive means weak or mixed curves; inactive means no such curve, though single readings can be large; an effect the other way counts as inactive or inconclusive.
On the % scale 0 is the no-effect control and ±100 the full control effect.

Chain of Luciferin 4-monooxygenase (Photinus pyralis) (P08659 whole entry, looked up): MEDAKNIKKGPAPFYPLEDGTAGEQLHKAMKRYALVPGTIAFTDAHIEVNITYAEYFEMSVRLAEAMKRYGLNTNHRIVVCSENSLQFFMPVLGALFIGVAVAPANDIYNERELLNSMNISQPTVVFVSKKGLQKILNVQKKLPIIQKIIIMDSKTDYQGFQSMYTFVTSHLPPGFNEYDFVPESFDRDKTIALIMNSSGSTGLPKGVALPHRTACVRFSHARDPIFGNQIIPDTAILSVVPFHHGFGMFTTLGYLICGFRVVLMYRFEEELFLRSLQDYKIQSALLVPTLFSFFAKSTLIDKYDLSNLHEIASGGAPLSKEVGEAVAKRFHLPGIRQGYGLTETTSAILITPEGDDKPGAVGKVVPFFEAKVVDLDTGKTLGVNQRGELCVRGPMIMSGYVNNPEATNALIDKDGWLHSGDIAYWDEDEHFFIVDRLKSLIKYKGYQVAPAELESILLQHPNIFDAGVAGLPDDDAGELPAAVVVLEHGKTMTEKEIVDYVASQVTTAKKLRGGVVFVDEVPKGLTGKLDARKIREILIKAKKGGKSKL
Chain of Thyrotropin receptor (Homo sapiens) (P16473 whole entry, looked up): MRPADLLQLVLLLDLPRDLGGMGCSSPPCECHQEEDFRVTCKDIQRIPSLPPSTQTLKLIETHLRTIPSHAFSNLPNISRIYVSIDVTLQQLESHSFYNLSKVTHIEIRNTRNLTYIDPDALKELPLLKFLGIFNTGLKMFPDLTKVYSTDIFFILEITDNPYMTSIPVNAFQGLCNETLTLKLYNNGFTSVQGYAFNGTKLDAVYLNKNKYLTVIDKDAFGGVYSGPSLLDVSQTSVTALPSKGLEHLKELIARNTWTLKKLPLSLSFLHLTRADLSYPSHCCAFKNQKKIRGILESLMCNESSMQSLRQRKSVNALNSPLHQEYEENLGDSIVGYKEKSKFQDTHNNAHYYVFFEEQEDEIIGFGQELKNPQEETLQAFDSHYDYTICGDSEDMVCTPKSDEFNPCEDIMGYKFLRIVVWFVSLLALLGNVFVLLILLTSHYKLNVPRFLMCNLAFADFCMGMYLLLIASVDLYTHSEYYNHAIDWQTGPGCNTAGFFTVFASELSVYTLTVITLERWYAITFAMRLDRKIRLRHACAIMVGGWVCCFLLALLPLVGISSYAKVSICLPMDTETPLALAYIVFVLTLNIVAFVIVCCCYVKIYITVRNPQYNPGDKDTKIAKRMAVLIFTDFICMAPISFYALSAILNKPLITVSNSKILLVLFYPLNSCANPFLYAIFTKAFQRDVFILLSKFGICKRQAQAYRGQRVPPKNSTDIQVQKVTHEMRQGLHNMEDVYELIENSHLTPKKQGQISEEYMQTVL
Chain of Nuclear receptor subfamily 1 group I member 3 (Homo sapiens) (Q14994 whole entry, looked up): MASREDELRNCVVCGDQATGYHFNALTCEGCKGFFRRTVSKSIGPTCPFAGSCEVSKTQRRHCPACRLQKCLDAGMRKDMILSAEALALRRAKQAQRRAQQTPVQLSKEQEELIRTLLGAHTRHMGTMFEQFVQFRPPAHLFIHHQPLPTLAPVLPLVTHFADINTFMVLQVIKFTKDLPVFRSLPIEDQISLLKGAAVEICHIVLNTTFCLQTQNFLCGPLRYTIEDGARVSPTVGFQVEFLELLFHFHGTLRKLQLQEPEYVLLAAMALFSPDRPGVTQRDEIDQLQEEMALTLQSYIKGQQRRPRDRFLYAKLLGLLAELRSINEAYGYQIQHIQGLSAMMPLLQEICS

For `C/C=C1\[C@H]2C=C(C)C[C@]1(N)c1ccc(=O)[nH]c1C2`, the Potency result in test [1], in test [2], in [3], in [4], in [5] and in test [6] was “inactive” in each case. The Potency entry in test [7], in test [8], in test [9], in test [10], in [13] and in [14] was “inactive” in each case. The Potency result in test [15] is “inactive”. Moreover, the molecule was classed as inactive in [11] and in [12].

`O=C(OCCN1CCOCC1)c1cccnc1Nc1cccc(C(F)(F)F)c1`: the Potency entry in [1], in test [2], in test [3], in test [4], in [5] and in test [6] was “inactive” each time. Besides, the Potency entry in test [7], in [8], in [9], in test [10], in [16] and in test [14] was “inactive” in each case. Further, the Potency entry in [15] was “inactive”. In addition, in [12], the result was inactive.

Regarding `COC=O`, the viability change, negative = cytotoxic in test [1] is 0.652% [at 8.39 µM]; in test [3] it was -8.98% [at 8.39 µM]; in test [7] it was 0.435% [at 8.39 µM]. Moreover, in test [2], the activity change, negative = inhibition is -0.731% [at 10.5 µM]. The activity change, negative = cytotoxicity in [4] was -19.2% [at 8.39 µM]; in test [9], 10.2% [at 6.97 µM]; in test [12], 4.56% [at 6.97 µM]. In addition, the results for the activity, negative = inhibition in test [5], in test [17] and in test [19] were 0.829% [at 8.39 µM], 9.85% [at 8.39 µM] and 14% [at 8.39 µM], respectively. Moreover, the activation in [6] was -2.43% [at 8.39 µM]; in test [18], 3.43% [at 8.39 µM]; in test [8], 0.0799% [at 8.39 µM]; in test [11], -0.206% [at 7.01 µM]. Moreover, in test [10], the activation (H2AX phosphorylation) is -1.42% [at 14 µM]. For the same molecule, in [20], the activity change, positive = activation was 6.68% [at 8.39 µM]. In addition, the activity change, negative = cytotoxic in [13] was 18.9% [at 6.97 µM]; in test [15], 0.3% [at 6.97 µM]. The cytotoxicity in test [14] was -7.29% [at 6.97 µM].

Take `CCCCCCOC(=O)c1ccccc1`: the Potency entry in [1], in [3], in test [4], in [5], in test [6] and in test [7] was “inactive” throughout. In addition, the Potency entry in test [17], in [18], in test [8], in [10], in test [16] and in [19] was “inactive” throughout. The Potency entry in test [14] and in [15] was “inactive” each time. For the same molecule, the Potency in [2] was 15.9 µM (active); in test [9], 19.5 µM (active). The activity change, positive = activation in test [20] was 5.95%. In addition, the molecule was called inactive in [12].

Turning to `O=C(Cl)c1ccc(F)c(Cl)c1`, the Potency entry in test [1], in [2], in test [3], in [4], in [5] and in test [6] was “inactive” throughout. Moreover, the Potency entry in [7], in [18], in [8], in [9], in test [10] and in [16] was “inactive” in each case. For the same molecule, the Potency result in [19] and in test [15] was “inactive” each time. Besides, the activity change, positive = activation in test [20] was -7.97%. Also, in test [12], the outcome was inactive.

With `O=C(NC1CCN(CCc2c[nH]c3ccccc23)CC1)c1ccccc1`, the Potency entry in [1], in [2], in test [3], in test [4], in test [5] and in test [6] was “inactive” in each case. Further, the Potency entry in test [7], in test [8], in test [9], in [10], in test [16] and in test [14] was “inactive” throughout. The Potency entry in test [15] was “inactive”. Also, the molecule was classed as inactive in test [11] and in test [12]. Also, the Potency in test [13] is 7.56 µM (active).

As for `CC1(C)[C@@H]2CC[C@]3(C2)[C@@H]1C(=O)CCC3(C)C`, the Potency result in test [1], in [2], in test [3], in test [4], in test [5] and in test [6] was “inactive” throughout. For the same molecule, the Potency entry in [7], in test [8], in test [9], in test [10], in test [13] and in test [14] was “inactive” throughout. Moreover, the Potency entry in [15] was “inactive”. Further, the molecule was classed as inactive in test [11].

For the molecule `CC(O)C(C)O` (stereo not drawn), the Potency entry in test [1], in test [2], in test [3], in test [4], in test [5] and in test [6] was “inactive” throughout. The Potency result in [7], in test [8], in test [9], in test [10], in [16] and in test [13] was “inactive” throughout. In addition, the Potency result in test [14] and in [15] was “inactive” throughout. For the same molecule, the result in test [11] and in [12] was inactive.

These data come from PubChem BioAssay (Tox21).
